Data published in the supplement of paper PMC3334620.
Over roughly 33,000 sequences, “E-score (-0.5 to 0.5)” has its median near -0.013; the highest 2% begin near 0.3. The entries come from a sample that favours the highest values as a whole.

The sequences below were run against T1, Msn1 (UniProt P22148) (assay: PBM E-score (8-mer binding enrichment) (E-score (-0.5 to 0.5)); higher = stronger / more preferred TF binding). Details: protein concentration: 200 nM; construct: GST-full length.
T1 sequence: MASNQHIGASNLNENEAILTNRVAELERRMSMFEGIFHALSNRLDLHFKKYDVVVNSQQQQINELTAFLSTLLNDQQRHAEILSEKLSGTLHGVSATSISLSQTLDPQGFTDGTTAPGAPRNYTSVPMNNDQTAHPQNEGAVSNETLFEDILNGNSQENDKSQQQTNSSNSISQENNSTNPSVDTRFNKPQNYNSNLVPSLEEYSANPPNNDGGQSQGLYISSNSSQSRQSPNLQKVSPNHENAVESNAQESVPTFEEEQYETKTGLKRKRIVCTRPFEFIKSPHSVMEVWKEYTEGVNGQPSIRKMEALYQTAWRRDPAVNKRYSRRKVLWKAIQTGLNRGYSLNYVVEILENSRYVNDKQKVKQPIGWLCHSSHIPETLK
Method in brief: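 Using PURExpress in vitro transcription/translation, GST-tagged yeast transcription factors were made in full-length or DNA-binding-domain form. These were applied at about 100-200 nM to double-stranded universal all-10-mer Agilent arrays, and bound protein was detected with fluorescent anti-GST. Scans were normalised with masliner before the Universal PBM Analysis Suite assigned E-scores to ungapped eight-base words pooled with their reverse complements.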

Sequence | PBM E-score
CCACAACC | -0.0582
GATTAATA | 0.143
CCAGGACC | -0.105
AAAGACCG | 0.0194
CAAAACTG | 0.127
CGTTTGAC | 0.12
TGGCCAAA | 0.0563
GGGCCTAA | -0.0118
GGACATAC | 0.48
CAGTGCTC | -0.259
CCCAGACA | 0.199
ACTCCTCG | -0.00289
AGGACAGA | 0.437
GGACAAGA | 0.458
AGGGACGG | -0.35
ACTGAGCT | -0.0939
ACGGACCT | 0.0608
ACCTAAGG | -0.14
AATAGGAC | 0.387
ACACTTGG | -0.0164
CGAGTGAC | 0.0781
ATGTCCAA | 0.485
GAACAATA | 0.144
CGTATCAA | 0.0969
CGTATGTC | 0.359
GCACATAC | -0.162

Sequence | PBM E-score
GCTTTTCC | -0.0951
ACACTGTC | 0.165
ATAGACTA | 0.00413
GCCGTCGC | -0.0331
GCCCTGCC | -0.296
TGCGGAAA | 0.0764
ATCGACCC | -0.11
TGGCGAAA | -0.095
ATTAGACA | 0.295
GAGGACTA | 0.0516
AAATGAAA | 0.305
AGTGGACG | 0.212
ACGATGTA | 0.00548
CCAGGACA | 0.469
AACATTCC | -0.0175
CGCTTGTC | 0.345
CCAGCATC | -0.148
ATGTCGCG | 0.387
GAGTTCCC | 0.0462
CATGTGTC | 0.298
GATACAAA | 0.313
GACCGTGA | -0.0454
CCCTAGCA | -0.119
CCATACCA | 0.0887
ATTTGCCC | 0.0584
AAGTACGG | 0.0556

Sequence | PBM E-score
AGTACCAA | 0.175
AGCTTGAT | -0.0595
AATAGCTG | -0.128
GTCCTAGA | 0.342
AAATTTGA | 0.19
GAATTGTC | 0.392
AAGGGCGG | -0.21
ACCTGTCT | 0.0544
ACTAAAAC | 0.14
GAGGGAGA | -0.218
CTCGGATA | 0.157
AGGTCCCC | -0.299
AAATTGTA | 0.222
ACCGAATG | -0.0786
AGACATAC | 0.327
CTGTGTAC | 0.197
AGAGCGAA | -0.00578
TGGGTCAA | -0.0713
AACTAGAA | 0.062
CCGCTCGA | -0.143
AATTAATT | 0.168
AATCCTTC | -0.0471
CCGGACAA | 0.452
CCTGGACA | 0.417
CTGTCCGC | 0.114
AACGGGTC | -0.155

Sequence | PBM E-score
ATCCTATG | -0.0491
GGGACACC | 0.185
ACGTTGCC | -0.241
AACAAAAC | 0.199
TCGCAAGA | -0.177
ATCCGAAA | 0.057
GGAGAACA | 0.0888
CCAGTACA | 0.177
AAATGGAC | 0.338
ACACCTAC | -0.04
GTGAGAGA | -0.0903
ATTGCGGA | 0.145
GTTTGCCA | -0.0238
CGACATTC | 0.332
ACTATGTC | 0.292
ACATTCGT | 0.0578
CCCTCGAA | -0.0781
AAAAATAG | 0.189
GCAGAGCC | -0.149
AATTGTGT | -0.0542
AGGATGTG | -0.0903
AGAGGTTG | -0.182
ACGTTAGT | 0.0228
ATCCTAGC | -0.118
CTAAGACA | 0.302
CAATGAAA | 0.0415

Sequence | PBM E-score
ACGTGCCT | -0.148
TGAGTGAA | -0.115
TCACGACA | 0.322
GCTGGAAA | -0.0496
GACATATC | 0.451
CGTCTGCA | 0.0663
ATACATAC | -0.0367
CTGGGAAA | -0.203
TATTAATA | -0.134
CAGTGTCA | -0.105
TGTACAAA | 0.392
CGGACCAA | 0.256
TCAGGAGA | -0.0143
AGTGTCCG | 0.179
ACTCTCCA | -0.0814
TGAGGCCA | -0.117
CTTGTCCA | 0.464
GTCGGAGA | 0.0165
ATTGTCGG | 0.318
CAGAATAC | 0.0673
AGTTACAT | -0.0774
AAACAAAC | 0.192
